The values below come from PubChem BioAssay (NCATS).

Structures are written as SMILES. Records with an inconclusive call do not appear. Calls of active or inactive are those of the source. Calls come from the whole dose curve; tested in HEK293 reporter line.

Assay [1] is described as follows: qHTS for Inhibitors of the Functional Ribonucleoprotein Complex (vRNP) of Lassa (LASV) Arenavirus: Viability assay - alamar blue signal for LASV Primary Screen (AID 1347083). Note: nearly all actives have a fitted effect of over 80% in size. The following applies: cell viability, alamar blue fluorescence (LASV minigenome counter-screen); series mostly up to 57.5 µM. A general note: qHTS replaces the single test concentration by a dilution series.

Assay [2] is described as follows: qHTS for Inhibitors of the Functional Ribonucleoprotein Complex (vRNP) of Lymphocytic Choriomeningitis Arenaviruses (LCMV): Viability assay - alamar blue signal for LCMV Primary Screen (AID 1347085). Note: nearly all actives have a fitted effect of over 80% in size. The following applies: alamar blue viability counter-screen, LCMV vRNP screen cells; series mostly up to 57.5 µM.
Assay [3] can be described thus: qHTS for Inhibitors of the Functional Ribonucleoprotein Complex (vRNP) of Lassa (LASV) Arenavirus: LASV Primary Screen - GLuc reporter signal (AID 1347082). Note: nearly all actives have a fitted effect of over 60% in size. The following applies: LASV minigenome vRNP, Gaussia luciferase reporter; series mostly up to 57.5 µM.
Potency is the fitted concentration of half-maximal effect.

Consider `CC(=O)N1CCN(c2ccc(OC[C@H]3CO[C@](Cn4ccnc4)(c4ccc(Cl)cc4Cl)O3)cc2)CC1`, for which the Potency result in assay [1] and in assay [2] was “inactive” each time.
In the case of `COc1cc(NS(C)(=O)=O)ccc1Nc1c2ccccc2nc2ccccc12`, the Potency in assay [1] is 2.51 µM (active).
In the case of `CC(=O)OC[C@H]1O[C@@H](n2ncc(=O)[nH]c2=O)[C@H](OC(C)=O)[C@@H]1OC(C)=O`, in assay [2], the Potency entry is “inactive”.
As for `CC(=O)SCC(CC(=O)c1ccc(C)cc1)C(=O)O` (configuration not stated), the Potency result in assay [3], in assay [1] and in assay [2] was “inactive” in each case.
Take `Cc1ncc(CO)c(CN)c1O`: the Potency result in assay [3], in assay [1] and in assay [2] was “inactive” in each case.
On to `CN(c1nccc(=O)[nH]1)C1CCN(c2nc3ccccc3n2Cc2ccc(F)cc2)CC1`, for which the Potency result in assay [3] and in assay [2] was “inactive” in each case. In addition, the Potency in assay [1] is 30.6 µM (active).
Regarding `C#CC(O)(C=CCl)CC` (configuration not stated), the Potency entry in assay [3], in assay [1] and in assay [2] was “inactive” each time.
Consider `COc1cc2nc(Cl)nc(N)c2cc1OC`, for which the Potency result in assay [3] and in assay [2] was “inactive” throughout.
With `CN(C)c1ccc2nc3ccc(=[N+](C)C)cc-3sc2c1`, the results for the Potency in assay [3] and in assay [2] were 9.68 µM (active) and 24.3 µM (active), respectively.
With `CC(=O)Oc1cc(C(C)C)c(OCCN(C)C)cc1C`, the Potency result in assay [3], in assay [1] and in assay [2] was “inactive” in each case.
As to `COc1ccc2cc([C@H](C)C(=O)O)ccc2c1`, the Potency entry in assay [3], in assay [1] and in assay [2] was “inactive” throughout.
With `Nc1ccc(O)cc1`, the Potency result in assay [3], in assay [1] and in assay [2] was “inactive” throughout.
Consider `CN1N=C(C(N)=O)CCC1=O`, for which the Potency entry in assay [3], in assay [1] and in assay [2] was “inactive” each time.
In the case of `O=C(Nc1cccc2c(=O)cc(-c3nn[nH]n3)oc12)c1ccc(OCCCCc2ccccc2)cc1`, the Potency in assay [1] is 30.6 µM (active).
Turning to `CNC(=O)c1ccccc1Sc1ccc2c(/C=C/c3ccccn3)n[nH]c2c1`, the Potency entry in assay [3] and in assay [2] was “inactive” in each case.
As to `CC(C=CC1=C(C)CCCC1(C)C)=CC=CC(C)=CC(=O)O`, the Potency entry in assay [3] was “inactive”. The Potency in assay [2] is 0.544 µM (active).
Consider `CNCCCCOc1ccccc1Cc1ccccc1`, for which the Potency result in assay [2] was “inactive”.
With `Nc1nc(Cl)nc2c1ncn2[C@H]1C[C@H](O)[C@@H](CO)O1`, the Potency result in assay [3] is “inactive”. Also, the Potency in assay [2] is 8.63 µM (active).
As for `CO[C@H]1C[C@@H]2CC[C@@H](C)[C@@](O)(O2)C(=O)C(=O)N2CCCC[C@@H]2C(=O)O[C@H]([C@H](C)C[C@@H]2CC[C@H](OCCO)[C@H](OC)C2)CC(=O)[C@H](C)C=C(C)[C@@H](O)[C@@H](OC)C(=O)[C@H](C)C[C@H](C)C=CC=CC=C1C`, the Potency was 0.0086 µM (active) in assay [1] and 0.0769 µM (active) in assay [2].
